The values below come from ChEMBL document CHEMBL4808148, “HDAC6 screening dataset using tau-based substrate in an enzymatic assay yields selective inhibitors and activators” (2021).

Experiment [1] concerns the target T1, Protein deacetylase HDAC6 (Homo sapiens) (UniProt Q9UBN7).
T1 sequence (whole entry): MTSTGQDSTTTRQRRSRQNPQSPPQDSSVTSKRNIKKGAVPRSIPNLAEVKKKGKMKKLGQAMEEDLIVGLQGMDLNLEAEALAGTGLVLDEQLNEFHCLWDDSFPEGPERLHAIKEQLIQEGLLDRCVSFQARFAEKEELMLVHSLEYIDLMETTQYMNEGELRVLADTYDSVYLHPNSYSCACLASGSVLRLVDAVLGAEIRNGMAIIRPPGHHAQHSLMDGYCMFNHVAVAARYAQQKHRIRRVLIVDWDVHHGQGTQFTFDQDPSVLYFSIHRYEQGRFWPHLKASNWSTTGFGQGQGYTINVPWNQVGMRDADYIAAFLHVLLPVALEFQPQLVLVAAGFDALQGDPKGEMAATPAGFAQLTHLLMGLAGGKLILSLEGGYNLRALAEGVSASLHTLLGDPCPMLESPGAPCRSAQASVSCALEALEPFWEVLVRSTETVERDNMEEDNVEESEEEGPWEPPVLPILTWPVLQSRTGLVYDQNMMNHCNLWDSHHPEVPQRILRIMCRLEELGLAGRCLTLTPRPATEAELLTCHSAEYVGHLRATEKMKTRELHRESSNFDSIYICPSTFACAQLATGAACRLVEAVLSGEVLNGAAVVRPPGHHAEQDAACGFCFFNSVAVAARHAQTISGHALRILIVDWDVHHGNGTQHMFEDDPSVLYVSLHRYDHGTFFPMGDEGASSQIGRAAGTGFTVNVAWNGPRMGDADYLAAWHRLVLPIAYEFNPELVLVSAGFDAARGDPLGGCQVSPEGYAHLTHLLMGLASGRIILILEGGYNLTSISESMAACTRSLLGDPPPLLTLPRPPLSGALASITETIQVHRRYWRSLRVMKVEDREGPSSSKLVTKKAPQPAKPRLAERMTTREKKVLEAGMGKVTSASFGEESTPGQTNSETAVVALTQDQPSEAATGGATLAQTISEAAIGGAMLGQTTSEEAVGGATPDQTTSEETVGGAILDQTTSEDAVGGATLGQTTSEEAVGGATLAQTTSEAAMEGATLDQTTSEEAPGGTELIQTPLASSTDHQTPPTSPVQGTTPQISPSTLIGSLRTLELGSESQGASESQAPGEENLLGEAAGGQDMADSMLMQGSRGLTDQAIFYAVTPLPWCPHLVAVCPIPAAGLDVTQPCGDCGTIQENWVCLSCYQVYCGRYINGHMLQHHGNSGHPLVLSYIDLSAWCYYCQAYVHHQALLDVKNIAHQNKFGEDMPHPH
The settings on record: at 10 µM.

The target in experiment [2] is Protein deacetylase HDAC6 (Homo sapiens) (UniProt Q9UBN7). The settings on record: at 10 µM. The source holds these as a separate data set.

Values joined by “and” are separate entries in the source; they are usually repeats but may differ in a detail not shown here. Equal entries are not always repeated. Out of some 5,600 compounds screened, about 150 (2.7%) showed an effect of 50% or more. What follows is part of a selection rich in strong results, with near analogues and random picks from the rest.

Broadly, the inhibition is the change of the read-out against control, counted positive when it falls. As for `Cc1nc2cnc3ccc(C#Cc4cccnc4)cc3c2n1-c1ccc(C(C)(C)C#N)cc1`, in experiment [1], the inhibition is 3.93%. Same read-out and setting: the figure for `O=[Si]=O.O=[Si]=O.O=[Si]=O.O=[Si]=O.[O]=[Mg].[O]=[Mg].[O]=[Mg]` is 97.2%. Still for that read-out and setting: the same measure for `c1ccc(OCc2ccc(CCCN3CCOCC3)cc2)cc1`: 22.1%; for `C=C1/C(=C\C=C2/CCC[C@]3(C)[C@@H]([C@H](C)CCCC(O)(C(F)(F)F)C(F)(F)F)CC[C@@H]23)C[C@@H](O)C[C@@H]1O`: 4.32%.

Consider `C[C@H]1N=C(N(C)C)N=C(N)N1`, for which, in experiment [1], the inhibition amounted to -1.55%. Same read-out and setting: the same measure for `Oc1ccc(-c2nc3cc(O)cc(Br)c3o2)cc1`: 54.3%.

On to `CN(C)c1cc(CNCC(C)(C)C)c(O)c2c1C[C@H]1C[C@H]3[C@H](N(C)C)C(O)=C(C(N)=O)C(=O)[C@@]3(O)C(O)=C1C2=O`, for which, in experiment [1], the inhibition was -4.38%. The same measure, in the same setting: the same measure for `COC(=O)c1cc(OC)c2c(c1-c1c(CO)cc(OC)c3c1OCO3)OCO2`: -0.94%; for `O=C(Nc1cccc(Cl)c1)c1ccccn1`: 97.2%. On the same count and under the same terms, the figure for `COc1cc(OCc2cccc(-c3ccccc3)c2C)cc(OC)c1CN1CCCC[C@H]1C(=O)O` is 51.3%; for `OCCCCO` it is -0.89%.

Turning to `O=C(NCc1cccc(O)c1)Nc1nc(-c2ccncc2)cs1`, in experiment [1], the inhibition was -5.89% and -0.86%. Same read-out and setting: the figure for `CNc1nc(C)nc(N[C@H]2CCC[C@@H](C(=O)NCc3ccc(C#N)cc3C(F)(F)F)C2)n1` is -6.75%. For the molecule `N#CC(c1ccccc1)(c1ccccc1)c1ccccc1Cl`, the inhibition in experiment [1] is -3.49%.

Take `CCc1nc2c(C)nc(C)cc2n1-c1ccc(CCNC(=O)NS(=O)(=O)c2ccc(C)cc2)cc1`: the inhibition in experiment [1] is -2.18%.

With `c1cnc(NCc2ccc(CNc3ncccn3)cc2)nc1`, in experiment [1], the inhibition came to 0.03%.

Turning to `O=C(Nc1ccccc1C(=O)Nc1ccc(CCO)cc1)c1ccc([N+](=O)[O-])cc1`, the inhibition in experiment [1] is 19.2%. Still for that read-out and setting: the figure for `Nc1ncnc2c1c(-c1cccc(OCc3ccccc3)c1)cn2[C@H]1C[C@H](CN2CCCC2)C1` is 8.87%; for `C[C@H]1O[C@@H](O[C@H]2CC[C@@]3(C)[C@H](CC[C@@H]4[C@@H]3C[C@@H](O)[C@]3(C)[C@@H](C5=CC(=O)OC5)CC[C@]43O)C2)C[C@H](O)[C@@H]1O[C@H]1C[C@H](O)[C@H](O[C@H]2C[C@H](O)[C@H](O[C@@H]3O[C@H](CO)[C@@H](O)[C@H](O)[C@H]3O)[C@@H](C)O2)[C@@H](C)O1` it is -2.28%. `COCCN(C(=O)c1cc(OC)c(OC)c(OC)c1)c1nc(-c2ccccc2)cs1`: the inhibition in experiment [1] amounted to -3.54%.

Consider `CCOC(=O)Nc1ccc(NCc2c(C)cc(C)cc2C)cc1N`, for which, in experiment [1], the inhibition was -1.7%.

As to `CS(=O)(=O)c1ccc(-c2cn3ccccc3n2)cc1`, the inhibition in experiment [1] was 78.9%. SEVELAMER HYDROCHLORIDE, CHEMBL1201492: the inhibition in experiment [2] was -4.03%. For the molecule `CCOCc1cc(OC)c(-c2ccc(C[C@H](NC(=O)c3c(F)cccc3F)C(=O)O)cc2)c(OC)c1`, in experiment [1], the inhibition came out at -3.54%. The same measure, in the same setting: the same measure for `COc1ccc([C@]2(O)CC[C@H](N3CC[C@@H](NC(=O)CNC(=O)c4cccc(C(F)(F)F)c4)C3)CC2)cn1`: 0.65%; for `O=C1c2cccc(O)c2C(=O)c2c(O)cc(CO)cc21`: 5.42%; for `CC(C)(C)c1ccc(-c2nc3ccccc3[nH]2)cc1`: 94%.

Regarding `N=C1N[C@H]2[C@H](CS[C@H]2CCCCC(=O)O)N1`, the inhibition in experiment [1] worked out at 1.67%.

Consider `O=C(Nc1ccc(Br)cc1)c1cc(Br)cc(Br)c1O`, for which the inhibition in experiment [1] was 47.3%.

Consider `CC(C)OC(=O)Nc1cccc(Cl)c1`, for which the inhibition in experiment [1] is -4.5%.
